Source: PubChem BioAssay
Shown are actives, neighbours in structure and some others; about 1% of the full set was active somewhere.
APE1 inh-1: APE1 (human) endonuclease inhibition | P27695 | recombinant APE1, TAMRA/BHQ-2 abasic DNA cleavage fluorescence | Potency, µM (doses to about 65.8 µM), inactives show top-dose activity change, negative = inhibition, actives largely listed as inhibitors | 0.35% of 350,000 active;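 also: plate controls were vehicle for no effect and reference inhibitor for full effect; nearly all actives have a fitted effect of over 55% in size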
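Compound pre-exposure to 0.75 nM APE1, 15 min at ambient temperature. Reaction initiated with 50 nM TAMRA/BHQ-2 THF substrate, read immediately in kinetic mode, 525 nm excitation, 598 nm emission.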
L3MBTL1 inh: L3MBTL1 (human) inhibition; 0.66% of 230,000 active; Q9Y468; Potency, µM (doses to about 57.1 µM), inactives show top-dose activity, negative = inhibition, usual class: inhibitors; AlphaScreen L3MBTL1–H3K9me1 peptide binding; also: nearly all actives have a fitted effect of over 60% in size
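L3MBTL1 50 nM + b-AHA-H3(1-15)K9me1 75 nM, 30 min RT; compound added, 30 min RT; streptavidin donor/Ni-chelate acceptor beads 10 ug/mL each final, 30 min RT dark; AlphaScreen read.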
BLM inh-1: blocks DNA unwinding by human BLM helicase | P54132 | recombinant BLM DNA unwinding, fluorescence dequenching | Potency, µM (titrated, usually from 56.1 µM), for the others: top-dose activity change, negative = inhibition, usual class: inhibitors | 0.2% of 350,000 active;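 also: plate controls were vehicle for no effect and no enzyme for full effect; nearly all actives have a fitted effect of over 35% in size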
RECQ1 inh-1: inhibitors of human RECQ1 DNA helicase | P46063 | Potency, µM (series often up to 57.3 µM), without a hit: at the top dose activity, negative = inhibition, actives largely listed as inhibitors | RECQ1 DNA unwinding, red fluorescence kinetic read | 0.54% of 240,000 active;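 also: plate controls were vehicle for no effect and no enzyme for full effect; nearly all actives have a fitted effect of over 30% in size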
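RECQ1T1 50 nM; forked duplex (20 bp + 30-nt ss tails) 200 nM, ATP 2 mM final; pH 8.0, 2 mM MgCl2, 2.5 ug/ml poly(dI-dC); 15 min compound preincubation; discontinuous kinetic read over 2 h at RT.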
WRN helicase inh: WRN helicase (human) inhibition; 0.46% of 360,000 active; WRN helicase unwinding, fluorescent forked duplex, kinetic; Potency, µM (top dose mostly 114 µM), for inactives: at the highest dose activity change, negative = inhibition, actives largely listed as inhibitors; also: nearly all actives have a fitted effect of over 55% in size
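Fluorescence dequenching readout, ex 525 nm/em 598 nm, kinetic mode: forked duplex DNA (100 nM final) with adjacent fluorophore and quencher unwound by WRN (20 nM final) with 2 mM ATP. Compound preincubation 15 min, room temperature.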
FEN1 inhibitor: blocks human flap endonuclease 1; Recombinant FEN1 flap cleavage, fluorescence, 15 min; Potency, µM (highest dose often 114 µM), for inactives: at the top dose activity change, negative = inhibition, most hits filed as inhibitors; 0.35% of 390,000 active; P39748; also: nearly all actives have a fitted effect of over 65% in size
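FEN1 at 10 nM preincubated with compounds 15 min at room temperature, then flap DNA substrate added at 50 nM final. Signal read at 0 and 15 min; concentration-response fitted with four-parameter Hill equation.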
DNA dye displace: counter-screen for APE1 inhibitors: DNA dye displacement | shares compounds with APE1 inh-1 | DNA fluorescent dye displacement counterscreen, fluorescence | Potency, µM (titrated, usually from 28.5 µM), inactives show at the top dose activity change, negative = inhibition, usual class: inhibitors | 7% of 480 active | AID 2564;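 also: loss of thiazole orange fluorescence as the dye is displaced from duplex DNA; 0% = ThO with dsDNA and no compound and -100% = ThO without dsDNA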
Endo IV inh: blocks E. coli endonuclease IV DNA cleavage; shares compounds with APE1 inh-1; E. coli Endo IV, fluorogenic AP-site DNA cleavage; Potency, µM (highest dose often 27.1 µM), for inactives: at the top dose activity change, negative = inhibition, hits mostly inhibitors; 4% of 560 active;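 also: plate controls were uninhibited enzyme wells for no effect and no enzyme buffer wells for full effect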
APE1 inh-2: APE1 (human) endonuclease inhibition, confirmation; shares compounds with APE1 inh-1; purified APE1, fluorogenic abasic-site DNA cleavage; Potency, µM (top dose mostly 57.1 µM), inactives show at the highest dose activity change, negative = inhibition, actives largely listed as inhibitors; 44% of 750 active; also: nearly all actives have a fitted effect of over 30% in size
APE1 FP inh: compounds that displace a DNA probe from human APE1 | shares compounds with APE1 inh-1 | APE1 binding to TAMRA-labelled double-stranded DNA, fluorescence polarization displacement | Potency, µM (top dose mostly 28.5 µM), inactives show top-dose activity, negative = inhibition, hits mostly inhibitors | 7% of 480 active | AID 2573
BLM inh-2: confirmation of inhibitors of human Bloom syndrome helicase BLM; shares compounds with BLM inh-1; BLM DNA unwinding, fluorescence quenching, biochemical; Potency, µM, inactives show max response, negative = inhibition, actives largely listed as inhibitors; 40% of 220 active;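 also: strand separation dequenches TAMRA so unwinding raises red fluorescence; series mostly up to about 69 µM; nearly all actives have a fitted effect of over 45% in size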
RECQ1 inh conf: confirmation of human RECQ1 helicase inhibitors; shares compounds with RECQ1 inh-1; RECQ1 helicase DNA unwinding, fluorescence; Potency, µM (doses to about 229 µM), for inactives: at the highest dose activity change, negative = inhibition, actives largely listed as inhibitors; 28% of 610 active; also: nearly all actives have a fitted effect of over 45% in size
ADP FP counter: counter-screen for RECQ1 inhibitors: ADP displacement | 27% of 530 active | shares compounds with RECQ1 inh-1 | ADP fluorescence polarization displacement counterscreen | AID 2711 | Potency, µM (top dose mostly 228 µM), inactives show at the highest dose activity change, negative = inhibition, hits mostly inhibitors; also: nearly all actives have a fitted effect of over 45% in size
RECQ1 inh-2: RECQ1 helicase inhibition confirmed, round 2; 15% of 1,100 active; Potency, µM (series often up to 119 µM), inactives show at the highest dose activity, negative = inhibition, most hits filed as inhibitors; recombinant RECQ1 DNA unwinding, red fluorescence; shares compounds with RECQ1 inh-1; AID 504841; also: nearly all actives have a fitted effect of over 50% in size
* marks the source's active call; other numbers are inactive results; i = inactive; u = inconclusive; x = no result shown; [ ] = remark or other dose. Calls follow the shape of the dose curve; as a rule, active = well fitted curve in the direction sought with a large enough effect; inconclusive = small, poorly fitted or top-dose-only effect, or another doubt; inactive = no such curve, though single readings can be large; an effect the other way counts as inactive or inconclusive. Unless noted, % is scaled to controls: 0 for no effect and ±100 for the full control effect; potency is read from the fitted curve at half-maximal effect.

SMILES | APE1 inh-1 | L3MBTL1 inh | BLM inh-1 | RECQ1 inh-1 | WRN helicase inh | FEN1 inhibitor | DNA dye displace | Endo IV inh | APE1 inh-2 | APE1 FP inh | RECQ1 inh conf | ADP FP counter | RECQ1 inh-2 | others
O=C(O)C1=CC(=C(c2ccc(O)c(C(=O)O)c2)c2ccc(O)c(C(=O)O)c2)C=CC1=O | 0.0067µM* | u | 2.82µM* | 0.282µM* | x | 0.794µM* | x | 2.24µM* | 0.0562µM* | x | 0.257µM* | 0.0%[25.6 µM] | x | BLM inh-2=10.8µM*
C[C@@H]1CN([C@H](C)CO)C(=O)c2cc(Br)cnc2O[C@@H]1CN(C)C(=O)C1CCOCC1 | x | x | x | x | 4.3% | x | x | x | x | x | x | x | x
C=C/C(C)=C/[C@@]1(C)SC(=O)C(C)=C1O | 3.16µM* | x | x | 8.91µM* | x | x | x | -19.7%[57.1 µM] | 2µM* | x | 39.8µM* | 11.2µM* | x
O=[N+]([O-])c1ccc(O/N=[N+](\[O-])N2CCN(c3ncccn3)CC2)c([N+](=O)[O-])c1 | x | x | x | x | x | -21.3% | x | x | x | x | x | x | x
COc1ccccc1CNc1nc(-c2ccc3c(c2)OCO3)nc2ccccc12 | 7.5% | x | -16.7% | u | x | x | x | x | x | x | x | x | -13.2%
Cc1ccc(C(O)c2ncc(-c3ccccc3Cl)[nH]2)c(C)c1 (stereo not given) | x | x | x | x | 3.1% | x | x | x | x | x | x | x | x
CC(C)(C)C1CCC(C(=O)OCC(=O)c2ccc[nH]2)CC1 (stereo not given) | 10.0% | -13.1% | -11.9% | u | -26.7%[57.1 µM] | -23.9% | x | x | x | x | x | x | -25.4%
Cc1cc2cc(CNS(=O)(=O)c3ccc4ccccc4c3)ccc2n1C | -8.1% | -14.3% | -12.4% | u | u | -22.8% | x | x | x | x | x | x | x
Cc1[nH][nH]c(=O)c1C(c1ccc(-c2ccc(Cl)c(Cl)c2)o1)c1c(C)[nH][nH]c1=O | u | x | -26.0% | u | 0.3% | -22.5% | x | x | x | x | x | x | u
COc1ccc(NC(=O)c2sc3nc4c(cc3c2N)CCCCCC4)cc1Cl | x | x | -10.0% | x | x | -7.3% | x | x | x | x | x | x | x
Cc1cc(SCC(=O)c2ccc(O)c(O)c2)nc2ccccc12 | u | -18.0% | -18.9% | 25.1µM* | u | -18.2% | 12.6µM* | 75.5% | u | 13.1% | x | x | 10µM*
Nc1ccc(-c2nc3ccc(-c4nc5ccc(N)cc5[nH]4)cc3[nH]2)cc1 | u | x | 14.1µM* | 25.1µM* | x | 35.5µM* | x | 28.2µM* | 15.8µM* | x | 28.2µM* | 28.2µM* | 31.6µM*
NC1=NC(=O)/C(=C\c2ccco2)S1 | 22.4µM* | x | -22.3% | u | 50.1µM* | 50.1µM* | u | 5.3% | u | -4.2% | x | x | -22.3%
COc1ccc([C@H]2C[C@H](n3cc(COC(=O)c4ccccc4)nn3)[C@@H](O)CN2CC2CCCCC2)cc1 | x | x | x | x | 4.8% | x | x | x | x | x | x | x | x
COc1ccc(N=C2NC(=O)/C(=C\c3ccco3)S2)cc1 | 7.94µM* | x | u | 15.8µM* | u | -16.3% | -11.9% | 9.5% | 12.6µM* | -5.3% | u | -13.5%[91.9 µM] | u
CC1=NN(c2nc3ccccc3[nH]2)C(=O)/C1=C/N(C)C | -4.9% | x | -2.6% | -6.0% | 2.1% | 7.1% | x | x | x | x | x | x | x
CC1(C)Cc2c(sc3[nH]c(=S)n(Cc4ccco4)c(=O)c23)CO1 | 35.5µM* | -0.9% | -8.8% | u | -24.0% | -15.4% | -7.1% | 7.8% | -4.6%[24.4 µM] | u | x | x | 0.6%
COc1ccc2c(c1)c(=O)oc1cc(OCC(=O)N3CCc4ccccc4C3)ccc12 | 10µM* | x | -19.1% | 14.1µM* | u | -8.8% | -3.1% | u | 3.98µM* | -28.7% | -7.1%[114 µM] | 0.3%[91.9 µM] | u
COc1ccc(/C=N/NC(=O)c2cc(O)c(O)c(O)c2)cc1Cn1cc([N+](=O)[O-])cn1 | 1.58µM* | x | u | 1.78µM* | 8.91µM* | u | u | 95.8% | 1.26µM* | -10.4% | u | -9.9%[91.9 µM] | x
Nc1ccc(N(CCO)CCO)cc1 | 20µM* | 12.6µM* | -26.8% | u | -29.7% | -23.4% | -2.7% | 6.2% | -15.3%[24.4 µM] | -11.2% | x | x | -4.6%
Cc1cccc(NC(=O)CSc2nnc(-c3ccco3)c(-c3ccco3)n2)c1C | u | u | 17.8µM* | 17.8µM* | 31.6µM* | u | u | 29.5% | u | 0.9% | x | x | -13.0%
O=NN(CC(=O)NNc1ccccc1)CC(=O)NNc1ccccc1 | x | x | x | x | 2.7% | x | x | x | x | x | x | x | x
Cc1ccc(S(=O)(=O)N2CCN(C(=O)C(O)c3ccccc3)CC2)cc1 (stereo not given) | x | x | x | x | -5.8% | x | x | x | x | x | x | x | x
CCOC(=O)[C@]12CCC=C1N(Cc1ccc(Cl)cc1Cl)C(=O)[C@H](CC(=O)NCC1CCCCC1)C2 | x | x | x | x | -4.9% | x | x | x | x | x | x | x | x
CC(C)C[C@H]1CN(CCCC[C@H]2CNC(=O)C(=O)N2Cc2ccccc2)C(=O)C(=O)N1CCC1CCCCC1 | x | x | x | x | 3.9% | x | x | x | x | x | x | x | x
CCOc1cc(N2CCOCC2)c(OCC)cc1NC(C)C(=O)N1CCN(CC)CC1 (stereo not given) | 10µM* | 17.8µM* | -10.3% | u | u | -31.7% | x | x | u | x | x | x | -7.2%
